Measured values reported in PubChem BioAssay AID1851 (National Center for Advancing Translational Sciences (NCATS), 2009).
Among all 16,000 compounds or so, about 5,700 (36%) were called active. Another 24% or so got no clear call; they are omitted. Calls follow the shape of the dose curve; as a rule, active = well fitted curve in the direction sought with a large enough effect; inconclusive = small, poorly fitted or top-dose-only effect, or effect the other way; inactive = no such curve, though single readings can be large or run the other way. The list shows a part of the results. Peptide text beside a SMILES is read from it. * marks the point of attachment. Cbz = O=C(OCc1ccccc1)*

target: Cytochrome P450 1A2 (Homo sapiens) (UniProt P05177); assay: Cytochrome panel assay with activity outcomes; settings: recombinant CYP, pro-luciferin dealkylation, luminescence, p450-cyp1a2; series mostly up to 57.1 µM
% is scaled to controls: 0 for no effect and ±100 for the full control effect.

Sequence of Cytochrome P450 1A2 (Homo sapiens) (P05177 whole entry, looked up): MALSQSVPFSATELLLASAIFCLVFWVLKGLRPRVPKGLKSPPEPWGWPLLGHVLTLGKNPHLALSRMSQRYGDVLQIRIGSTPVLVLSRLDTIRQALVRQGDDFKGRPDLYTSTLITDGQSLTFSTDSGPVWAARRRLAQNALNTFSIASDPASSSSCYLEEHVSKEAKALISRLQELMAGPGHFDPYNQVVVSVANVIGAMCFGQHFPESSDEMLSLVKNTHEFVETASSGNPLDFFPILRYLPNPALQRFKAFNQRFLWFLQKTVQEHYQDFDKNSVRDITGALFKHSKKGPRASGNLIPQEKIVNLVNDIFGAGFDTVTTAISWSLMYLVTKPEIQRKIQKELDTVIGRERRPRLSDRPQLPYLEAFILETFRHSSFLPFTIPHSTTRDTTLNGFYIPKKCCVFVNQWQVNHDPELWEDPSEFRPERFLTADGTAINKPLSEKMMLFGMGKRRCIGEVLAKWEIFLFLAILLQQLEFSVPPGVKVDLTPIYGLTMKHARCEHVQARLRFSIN

activity, negative = inhibition, inactive:
CCC1(c2ccccc2)C(=O)NCNC1=O -3.29% [at 25.6 µM]
CN(CC(=O)O)Cc1oc(CO)cc(=O)c1O -18.3% [at 11.4 µM]
COc1cccc([C@@H]2Oc3ccc(Br)cc3C(=O)[C@H]2O)c1 -3.35% [at 11.4 µM]
Cc1c(Cl)c(S(N)(=O)=O)cc(S(N)(=O)=O)c1NC(=O)c1ccc(Cl)cc1 -2.26% [at 11.4 µM]
C[C@@]12CC(=O)[C@@H]3[C@@H](CCC4=CC(=O)CC[C@]43C)[C@@H]1CC=C2CC(=O)O -17% [at 11.4 µM]
CO[C@@H]1COC(=O)CC=C[C@@H](C)[C@@H]2C=C[C@H](O)[C@@H](COC(=O)C/C=C\[C@H]1C)O2 -1.42% [at 11.4 µM]
COC(=O)C/C=C\[C@@H](C)[C@@H](/C=N\OC[C@@H]1O[C@H](c2ccccc2)C=C[C@@H]1Oc1ccc(OC)cc1)NS(=O)(=O)c1ccc(C)cc1 -1.03% [at 11.4 µM]
C[C@@H](c1ccccc1)N1C(=O)[C@H]2[C@H]3[C@H](O)[C@H](O)C/C(=N/OC[C@@H](O)COCc4ccco4)[C@@H]3CC[C@@H]2C1=O -14.6% [at 11.4 µM]
N[C@H](C(=O)O)[C@H](N)C(=O)O -13.3% [at 11.4 µM]
c1cc2c(cc1C(N1CCNCC1)N1CCNCC1)OCO2 -3.03% [at 2.29 µM]
O=C(O)c1cc(-c2ccc(-c3ccc(-c4cc(C(=O)O)c5cc(Cl)ccc5n4)cc3)cc2)nc2ccc(Cl)cc12 -18.1% [at 2.29 µM]
O=C(O)C[C@H]1OCC=C2C[N@@+]3([O-])CC[C@]45c6ccccc6N[C@@H]4[C@@H]1[C@H]2C[C@H]53 -14.3% [at 2.29 µM]
O=C1[C@H]2[C@H]3[C@H](O)[C@H](O)C/C(=N/OC[C@@H](O)COCc4ccco4)[C@@H]3CC[C@@H]2C(=O)N1Cc1ccc2c(c1)OCO2 -3.61% [at 11.4 µM]
Cc1cc(=Nc2ccc3c(c2)c(N)cc(C)[n+]3C)nc(N)n1C -5.28% [at 2.29 µM]

AC50, inactive:
CCOC(=O)Cc1cc(=O)n2[nH]c(C)c(C#N)c2n1
Cn1c(=O)c2c(ncn2CC(COCc2ccccc2Cl)OCc2ccccc2Cl)n(C)c1=O (centres undefined)
COc1ccccc1C(=O)N1CCN(c2ccccn2)CC1
O=C(NNC(=O)c1cc2cc3ccccc3nc2s1)c1cccc(C(F)(F)F)c1
COc1ccc(C(=O)N2CCC3(CC2)CN(C(=O)Nc2cccc(C#N)c2)C3)cc1
O=S(=O)(c1ccccc1)N1CCC2(CCN(Cc3nccs3)CC2)CC1
C[C@@H](C[N+](C)(C)C)OC(N)=O
CN(C)C(CNC(=O)NC1CCCCC1)c1cccnc1 (centres undefined)
CCN(CC)C(=O)COc1ccc(S(=O)(=O)N2CCOCC2)cc1
CC[C@]1(O)C[C@H]2CN(CCc3c([nH]c4ccccc34)[C@](C(=O)OC)(c3cc4c(cc3OC)N(C=O)[C@H]3[C@@](O)(C(=O)OC)[C@H](OC(C)=O)[C@@]5(CC)C=CCN6CC[C@]43[C@H]65)C2)C1
Cc1cccc(N(CC(=O)NC2CCCC2)C(=O)c2cc3cc4cccc(C)c4nc3s2)c1C
Cc1ccc(NC(=O)c2cc(NC(=O)CCC(=O)O)ccc2N2CCCCC2)cc1
C[N+](C)(C)CCCCCC[N+](C)(C)C
CCN1CCC[C@H]1CNC(=O)c1c(OC)ccc(Br)c1OC
Cc1nnc(SCC(=O)N2CC(=O)Nc3ccccc32)n1Cc1ccccc1
CCOc1ccc(-n2c(SCC(=O)Nc3ccccc3C)n[nH]c2=O)cc1
COCC(=O)N1CCC[C@@]2(CCN(C(=O)Nc3cccc(F)c3)C2)C1
Cc1ccc2occ(/C=C/C(=O)O)c(=O)c2c1
O=C(O)Cc1ccc(NC(=O)C2CCCCC2C(=O)O)cc1 (centres undefined)
COc1c(O[C@H]2O[C@@H](CO)[C@@H](O)[C@@H](O)[C@@H]2O)cc2c(c1OC)-c1ccc(SC)c(=O)cc1[C@H](NC(C)=O)CC2
COc1ccc(C(=O)Nc2cccc(/C(C)=N/NC(=O)c3ccc([N+](=O)[O-])cc3)c2)cc1OC
COc1cc2cc(CN(CCCO)S(=O)(=O)c3ccccc3Cl)c(=O)[nH]c2cc1OC
CCCCN(C)S(=O)(=O)c1ccc(C(=O)Nc2nnc(CSC)o2)cc1
CCC(C#CCN1CCCCC1)(CC)OCCC#N
CC[N+](CC)(CC)CC[C@](O)(c1ccccc1)C1CCCCC1
Cn1cccc1C(=O)N1CCC2(CCN(C(=O)Nc3cccc(F)c3)CC2)CC1
CC(=O)Nc1ccc(S(=O)(=O)NC2(C(F)(F)F)NC(=O)N(c3ccc(Cl)cc3)C2=O)cc1 (centres undefined)
COc1ccc(-c2cc(C(=O)O)c3c(C)nn(-c4ccccn4)c3n2)cc1
CC(C)C[C@H](NC(=O)[C@@H](O)[C@H](N)Cc1ccccc1)C(=O)O
CN1C(=O)CC[C@@H]1c1cccnc1
COC(=O)Cn1c(=O)c2c(nc(Br)n2Cc2ccccc2Cl)n(C)c1=O
O=C(NC(=S)Nc1ccc(C(=O)N2CCOCC2)cc1)c1ccc([N+](=O)[O-])cc1
NC(=O)C1(N2CCCCC2)CCN(C(=O)c2ccc(-n3cnnn3)cc2)CC1
O=C(COc1ccc(/C=N/NC(=O)c2ccccc2)cc1)Nc1ccc([N+](=O)[O-])cc1
CC(=O)NCCNc1cc(-c2ccccc2CN(C)C)ncn1
Cc1cccc(N(NC(=O)C(C)(C)O)C(=O)c2ccccc2)c1
CC(C)[C@H](NC(=O)OCc1ccccc1)C(=O)N[C@H](C=O)Cc1ccccc1 (Cbz-Val-Phe-aldehyde)
O=C(c1cccc(F)c1)N1CCC2(CCCN(Cc3nccs3)C2)CC1

AC50, active:
CCc1c(C)sc(NC(=O)OC)c1C(N)=O 8.91 µM
Cc1nc2ccc(NC(=O)Nc3ccnc4cccnc34)cc2o1 1 µM
COc1ccc(CNc2ncnc3ccc(-c4ccoc4)cc23)c(OC)c1 1.58 µM
N#Cc1cccc(-c2cc(NCc3cccnc3)ncn2)c1 0.0398 µM
Cc1ccc(-c2n[nH]c(=S)n2/N=C/c2cccn2C)cc1 3.55 µM
CCn1c(SCc2cccc(C)c2)nnc1-c1ccccc1 3.55 µM
O=C(Nc1ccnc(-c2cccnc2)n1)c1cccc(Cl)c1Cl 0.562 µM
Oc1ccc(Cc2cc(Cl)cc(Cl)c2O)cc1Cl 1.58 µM
CCc1c(C)c2c(C)[nH]nc2oc1=O 5.01 µM
c1ccc2nc(-c3ccncc3)ccc2c1 1 µM
Cc1cnc(CNc2ccnc(-c3ccccc3Cl)n2)cn1 12.6 µM
Cc1ccc(C)c(NC(=O)NCc2ccc(Cl)cc2)c1 0.794 µM
Cc1cccc(CNc2ncncc2-c2cccc(C#N)c2)c1 2.51 µM
CN(C)Cc1ccccc1-c1ccc2ncnc(N(C)C)c2c1 12.6 µM
CCOC(=O)c1sc(=N)n(-c2ccc(OC)cc2)c1C 1.26 µM
Cc1noc(C)c1COc1cccc(C(=O)OCC(=O)N2CC(=O)Nc3ccccc32)c1 25.1 µM
COc1cccc(CSc2nnc(C(F)(F)F)n2Cc2ccc(F)cc2)c1 11.2 µM
O=C(CSc1nc2ccccc2o1)Nc1nc2ccccc2s1 3.16 µM
CSc1nncc(/C(C)=N\Nc2ccccc2)n1 12.6 µM
C=CCNc1nc(Cl)nc(Nc2ccc(OC)cc2)n1 2.51 µM
COc1ccc(CNc2ncnc3ccc(-c4ccccc4C#N)cc23)c(OC)c1 6.31 µM
NC(=S)N/N=C/c1ccccc1OCc1cccc(Cl)c1 2.24 µM
Clc1ccc(CSc2nnc(-c3cccnc3)o2)cc1 3.55 µM
COc1cccc(N=Cc2c[nH][nH]c2=O)c1 1 µM
O=[N+]([O-])c1cc(/C=N/O)ccc1SCc1ccccc1 0.891 µM
CC(=O)C1=C(NC(=O)c2ccc(F)cc2)CC2C1C2(C)C (centres undefined) 0.2 µM
CCOC(=O)c1c(C)oc2c1cc(O)c1ccccc12 0.0631 µM
COc1ncc2nc(-c3cc(F)cc(F)c3)c(=O)n(C)c2n1 2 µM
O=C(NC(=S)Nc1ccc2c(c1)OCO2)c1ccccc1 2.82 µM
CNc1ccnc(-c2ccccc2CN(C)C)n1 12.6 µM
CCCC(=O)Nc1nc(C(=O)OCC)cs1 15.8 µM
Cc1nc2cnc(Nc3ccccc3)nc2n(C)c1=O 1.26 µM
COC(=O)Cn1nc(-c2ccccc2)n(-c2ccccc2)c1=S 15.8 µM
CS(=O)(=O)N1CCC2(CC1)CN(c1cccc(-c3ccccc3)c1)C2 5.01 µM
Cc1cc(/C=C2\SC(=S)NC2=O)c(C)n1C 5.01 µM
COC(=O)c1c(NC(=O)Cn2cc([N+](=O)[O-])cn2)sc2c1CCC2 1.26 µM
COc1cccc(-c2cncnc2NCCc2cnc[nH]2)c1 0.398 µM
N=c1n(CCN2CCOCC2)c2ccccc2n1CC(=O)c1ccc(Cl)c(Cl)c1 1.26 µM
O=C(COc1cccc2ccccc12)N1c2ccccc2CCc2ccccc21 6.31 µM
O=c1c(-c2ccccc2)nc2cnc(Oc3cccc(Cl)c3)nc2n1C1CC1 1.58 µM
O=c1c(-c2nc3ccccc3s2)cccn1Cc1ccccc1 1.78 µM
CCCCn1c(SCC(N)=O)nc2ccc(N3CCOCC3)cc2c1=O 4.47 µM
